Experimental data: PubChem BioAssay
Unmarked numbers belong to inactive results. How the calls were made is not given here.

Target: Pantothenate synthetase (Mycobacterium tuberculosis (strain ATCC 25618 / H37Rv)) (UniProt P9WIL5)
Test: Coupled enzyme confirmation of inhibitors against recombinant Mtb PanC (AID 375);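 further: 0% = full reaction with vehicle and 100% = no enzyme background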
Conditions: coupled enzyme assay; at 10 µM, active compounds read high

Pantothenate synthetase (Mycobacterium tuberculosis (strain ATCC 25618 / H37Rv)), sequence (P9WIL5 whole entry, looked up): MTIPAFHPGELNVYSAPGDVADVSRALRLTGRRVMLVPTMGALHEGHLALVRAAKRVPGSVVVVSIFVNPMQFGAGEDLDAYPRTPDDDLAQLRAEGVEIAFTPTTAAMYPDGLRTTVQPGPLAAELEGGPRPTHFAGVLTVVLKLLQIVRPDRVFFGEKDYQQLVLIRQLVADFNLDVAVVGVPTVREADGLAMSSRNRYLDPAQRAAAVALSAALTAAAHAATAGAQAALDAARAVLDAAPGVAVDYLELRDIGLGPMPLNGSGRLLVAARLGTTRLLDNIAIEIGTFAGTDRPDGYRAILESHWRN

| Structure (SMILES) | inhibition [%] |
| --- | --- |
| O=C(Cn1cnc2ccccc2c1=O)NCCC(=O)N1CCN(Cc2ccccc2)CC1 | 0 |
| CCOc1ccc2[nH]c(=O)c(CN(Cc3ccccc3)C(=O)N3CCCC3)cc2c1 | 6 |
| COc1cc2c(cc1OC)CN(C(=O)CSc1nc3[nH]ncc3c(=O)n1-c1ccccc1)CC2 | 2 |
| Nn1c(SCC(=O)NC2CCCCC2)nnc1-c1ccc(Cl)cc1 | 2 |
| CC1=CC2=C(OC1N(C)C)c1cccc3cccc(c13)C2=O (stereo unspecified) | 5 |
| CCCCP(=O)(CCCC)c1ccccc1C(=O)O | 3 |
| O=C(CSc1ncnc2nc[nH]c12)c1ccc(Cl)cc1 | 1 |
| O=C(Nc1ccc(F)cc1)N(Cc1ccco1)Cc1cc2cc3c(cc2[nH]c1=O)OCO3 | 0 |
| Cc1cc(Br)ccc1NC(=O)CNC(=O)CSc1n[nH]c(N)n1 | 6 |
| O=C(Sc1nnnn1C1CCCCC1)c1cccs1 | 0 |
| CC(C)CCNc1cc(=O)n(C)c(=O)n1C | 0 |
| COc1ccc(Cc2nc(-c3ccc(NC(=O)c4cccnc4)cc3)no2)cc1 | 0 |
| COCCNC(=O)CC(NS(=O)(=O)c1ccc(NC(C)=O)cc1)C(C)C (stereo unspecified) | 0 |
| CC1CC(=O)C2=C(C1)OC(N)=C(C#N)C2c1coc2ccccc2c1=O (stereo unspecified) | 6 |
| CC(C)(C)NC(=O)Cn1nnc(-c2cccs2)n1 | 5 |
| CCOc1ccc(NC(=O)CN2CCN(CC(=O)c3ccc(OCC)cc3)CC2)cc1 | 4 |
| O=C(Cn1cccc1)N1CCN(C(c2ccccc2)c2ccccc2)CC1 | 13 |
| NS(=O)(=O)c1cc2c(cc1Cl)NC(C1C[C@H]3C=C[C@@H]1C3)NS2(=O)=O (stereo partly specified) | 0 |
| Cc1nc(-c2cccc(-c3noc(C)n3)c2)no1 | 0 |
| COc1ccc(Br)cc1C1N2CC3(C)CN1CC(C)(C2)C3=O (stereo unspecified) | 0 |
| Cc1ccc(OCc2nnc(SCC(=O)Nc3ccc4c(c3)OCO4)n2C)cc1 | 0 |
| Cc1nnc(NC(=O)CSc2cn(CCNC(=O)c3ccccc3)c3ccccc23)s1 | 0 |
| CCC(C)(C(=O)NC1CCCC1)N(C(=O)c1cnccn1)c1c(C)n(C)n(-c2ccccc2)c1=O (stereo unspecified) | 0 |

| Structure (SMILES) | inhibition [%] |
| --- | --- |
| O=C(Nc1ccc2c(c1)OCO2)c1ccc(CN2CCOCC2)cc1 | 1 |
| COc1cccc(Cn2c(Oc3ccccc3)nc3c2c(=O)n(C)c(=O)n3C)c1 | 0 |
| COC(=O)C(CC(C)C)NC(=O)CSc1nc(-c2ccccc2)c(C#N)c(=O)[nH]1 (stereo unspecified) | 0 |
| S=c1[nH]nc(-c2cccc(Br)c2)o1 | 10 |
| CC1CCN(C(=O)CSc2nnc(-c3ccc(S(=O)(=O)N4CCOCC4)cc3)n2C)CC1 | 4 |
| CCOc1ccc(NC(=O)CCN2CCN(c3ccccc3)CC2)cc1 | 0 |
| CCC(CC)C(=O)NCCc1cc2ccc(C)cc2[nH]c1=O | 0 |
| CCC(Sc1nc2n[nH]c(C)c2c(=N)n1-c1cc(Cl)ccc1C)C(=O)N1CCOCC1 (stereo unspecified) | 0 |
| COc1cc(NS(=O)(=O)c2ccc(Br)s2)cc(OC)c1 | 0 |
| COc1ccc(-n2nnnc2-c2cccc(OC)c2)cc1 | 0 |
| CCCNC(=O)C1=C(C)C(=O)OC12CCC(C)CC2 (stereo unspecified) | 0 |
| Cc1cc(NC(=O)C2CCCC2)nc2c1c(=O)oc1ccccc12 | 12 |
| O=C(COC(=O)C1=COCCO1)Nc1ccccc1Oc1ccccc1 | 1 |
| Cc1ccc2[nH]c(=O)c(C(c3nnnn3CCc3ccccc3)N3CCOCC3)cc2c1 (stereo unspecified) | 6 |
| O=C(Cn1nnc(-c2ccncc2)n1)Nc1ccc2c(c1)CCC2 | 0 |
| Cc1nc2ncnn2c(Nc2ccc3c(c2)OCCO3)c1C | 3 |
| COCCNC(=O)C(C)N(c1ccc(Oc2ccccc2)cc1)S(C)(=O)=O (stereo unspecified) | 0 |
| Cc1cccc(C)c1NC(=O)C1CCCCN1C (stereo unspecified) | 0 |
| O=C(NCN1CCCCC1)c1cnccn1 | 0 |
| COc1ccc(Cl)cc1NC(=O)COc1cccc(-n2cnnn2)c1 | 0 |
| Cc1nc2ccccc2c2c1C(=O)N(CCC1=CCCCC1)C2=O | 9 |
| CCOC(=O)c1sc(NC(=O)C2CC=CCC2C(=O)O)nc1C (stereo unspecified) | 3 |
| COC(=O)CN(c1nc(C)c(Cl)c(OC)n1)S(=O)(=O)c1ccc(C)cc1 | 0 |
